Results taken from the supplement of paper PMC9950053.
Structures can show the parent of a compound that is named as a salt.

Each compound was assayed on Danio rerio larvae (5 dpf) (assay: startle (activity period 16 minus period 15, 20-s interval sound) minus DMSO control (percentage points); higher = stronger startle response than DMSO larvae). Conditions: 10 µM; exposure time: 3 h pre-incubation + 3 h imaging.
Protocol: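 Wild-type 5 dpf zebrafish larvae (n=48 per drug, 96-well plates, 28.5 °C) were exposed to Tocris FDA-approved library compounds at 10 µM (0.1% DMSO) for 3 h before and 3 h during imaging. Images were taken every 6 s during visual (moving coloured lines) and acoustic stimuli, and larvae were tracked with the DeepLabCut-based Z-LaP Tracker. Each behavioural measure is the treated-group mean minus the DMSO vehicle control mean (n=844), in percentage points. This mapping covers compounds with 4-character plate codes.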
Compound `Cc1cccc([C@H](C)c2c[nH]cn2)c1C` [Dexmedetomidine hydrochloride] has a startle of 9.98. `CC(C)C[C@H]1C(=O)N2CCC[C@H]2[C@]2(O)O[C@](NC(=O)[C@@H]3C=C4c5cccc6[nH]c(Br)c(c56)C[C@H]4N(C)C3)(C(C)C)C(=O)N12` [Bromocriptine mesylate] was tested, and the startle was -8.86. In the case of `COc1cc2c(cc1OC)C1CC(=O)C(CC(C)C)CN1CC2` (stereo unspecified) [Tetrabenazine], the startle is reported as -4.98. For `C=CCN1C[C@H](C(=O)N(CCCN(C)C)C(=O)NCC)C[C@@H]2c3cccc4[nH]cc(c34)C[C@H]21` [Cabergoline], the startle was -9.97. `CN1C[C@H](C(=O)N[C@]2(C)O[C@@]3(O)[C@@H]4CCCN4C(=O)[C@H](Cc4ccccc4)N3C2=O)C[C@@H]2c3cccc4[nH]cc(c34)C[C@H]21` [Dihydroergotamine mesylate] showed a startle of 6.26. `CCN(C)C(=O)Oc1cccc([C@H](C)N(C)C)c1` [Rivastigmine tartrate] showed a startle of 5.22. For `C=C1C[C@@H]2[C@H](CC[C@]3(C)C(=O)CC[C@@H]23)[C@@]2(C)C=CC(=O)C=C12` [Exemestane], the startle was 1.86. With `CC(O)(CS(=O)(=O)c1ccc(F)cc1)C(=O)Nc1ccc(C#N)c(C(F)(F)F)c1` (stereo unspecified) [Bicalutamide] the startle was 0.428. `CC[C@@H](C(N)=O)N1CCCC1=O` [Levetiracetam] was tested, and the startle was 1.63. For `N[C@@H]1C[C@H]1c1ccccc1` [Tranylcypromine hydrochloride], the startle was -9.63. For `O=c1[nH]c2ccccc2n1C1CCN(CCCC(c2ccc(F)cc2)c2ccc(F)cc2)CC1` [Pimozide], the startle was 0.33.
